High-throughput results as filed in PubChem BioAssay.
Only some compounds are listed: those with a hit (about 11% of all), similar ones and a draw of the others.
Tau fluor cs – Counterscreen qHTS for Inhibitors of Tau Fibril Formation, Fluorescence Polarization. tau K18 P301L Alexa594 fluorescence, heparin fibrillization. Potency, µM (top dose mostly 57.7 µM). 0.93% of 280,000 active. AID 1463, 2008; further: nearly all actives have a fitted effect of over 55% in size
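Human K18 P301L tau (15 uM unlabeled plus 0.24 uM Alexa 594-labeled, final) in 100 mM sodium acetate pH 7 was mixed with compound and 20 uM heparin and incubated 6 hr at 37 C.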
Tau FP inhib – qHTS for Inhibitors of Tau Fibril Formation, Fluorescence Polarization; Microtubule-associated protein tau (Homo sapiens), P10636; K18 P301L tau heparin fibrillization, Alexa594 FP, 6 h; Potency, µM (top dose mostly 57.7 µM), usual class: inhibitors; 0.39% of 280,000 active; further: nearly all actives have a fitted effect of over 55% in size
Target sequence (P10636 561-689 P618L limits assumed): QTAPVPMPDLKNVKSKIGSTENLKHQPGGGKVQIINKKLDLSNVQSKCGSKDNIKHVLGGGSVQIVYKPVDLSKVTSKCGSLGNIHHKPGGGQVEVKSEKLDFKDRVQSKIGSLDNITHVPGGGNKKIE
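Heparin (20 uM) drove fibril formation of recombinant tau K18 P301L, 15 uM unlabeled with 0.24 uM Alexa 594 label, for 6 hr at 37 C in 100 mM sodium acetate pH 7. Fluorescence polarization (555/632 nm) read 1 hr after 30 uM ThT.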
Tau fibril ThT – qHTS for Inhibitors of Tau Fibril Formation, Thioflavin T Binding; Microtubule-associated protein tau (Homo sapiens), P10636; recombinant tau K18 P301L (four-repeat tau fragment), heparin-induced fibrillization, ThT fluorescence; Potency, µM (doses to about 57.4 µM), actives largely listed as inhibitors; 2.1% of 270,000 active; AID 1460, 2008; further: nearly all actives have a fitted effect of over 55% in size
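Recombinant human tau K18 fragment […] carrying P301L, 15 uM unlabeled plus 0.24 uM Alexa 594-labeled, was fibrillized with 20 uM heparin in 100 mM sodium acetate pH 7 for 6 hr at 37 C; 30 uM ThT fluorescence read after 1 hr.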
G9a inh – qHTS Assay for Inhibitors of Histone Lysine Methyltransferase G9a; Potency, µM (top dose mostly 102 µM), most hits filed as inhibitors; AID 504332, 2011; 8.8% of 350,000 active; Histone-lysine N-methyltransferase EHMT2 (Homo sapiens), Q96KQ7; G9a H3K9 monomethylation, AlphaScreen, 2 h; further: nearly all actives have a fitted effect of over 75% in size
Target sequence (Q96KQ7 913-1193 limits assumed): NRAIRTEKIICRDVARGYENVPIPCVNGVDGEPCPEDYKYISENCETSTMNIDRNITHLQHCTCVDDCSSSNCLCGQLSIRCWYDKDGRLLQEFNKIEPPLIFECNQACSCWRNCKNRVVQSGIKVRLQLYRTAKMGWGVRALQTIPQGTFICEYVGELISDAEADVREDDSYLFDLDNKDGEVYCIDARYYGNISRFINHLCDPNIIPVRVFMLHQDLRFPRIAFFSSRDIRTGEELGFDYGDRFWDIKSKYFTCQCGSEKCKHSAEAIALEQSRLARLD
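Step 1: enzyme (final 20 nM) with compound, 15 min RT. Step 2: substrate peptide 500 nM and SAM 20 uM, 2 h RT. Step 3: anti-H3K9me1 antibody and AlphaScreen beads, 10 min, then plate read.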
Sfp PPTase inh – qHTS Assay for Inhibitors of Bacillus subtilis Sfp phosphopantetheinyl transferase (PPTase); Potency, µM, actives largely listed as inhibitors; 4'-phosphopantetheinyl transferase ffp (Bacillus subtilis), Q9F4F7; AID 1490, 2009; 3.5% of 310,000 active; Biochemical Sfp PPTase activity, qHTS;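 further: the enzyme is Sfp with the accession as filed and its product quenches rhodamine fluorescence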
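Sfp 15 nM + cpd, 15 min RT; start w/ rhodamine-CoA 5 uM, BHQ-2-YbbR 12.5 uM (final); 50 mM Hepes pH 7.6, 10 mM MgCl2, 0.01% NP-40, 0.01% BSA; read 525/598 nm at 0 and 30 min.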
FBPA coupling cs – qHTS Assay for Inhibitors of Fructose-1,6-bisphosphate Aldolase from Giardia Lamblia: Coupling assay counterscreen; activity change, negative = inhibition, % at 58.2 µM, hits read low; coupling enzyme system counterscreen, AmpLite Red fluorescence; AID 2472, 2010; 0.67% of 290,000 active; in the data active means activity change below about -30%
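Coupling enzymes only (glyceraldehyde-3-phosphate) + compound, at 57.5 uM final, 10 min RT; add substrate/coupling/AmpLite Red mix, 20 min RT; fluorescence ex 525/em 598 nm. Actives flag coupling-system interference.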
Numbers stand for hits; n = inactive; u = inconclusive; x = no result given; ! = a repeat was not active; [ ] = remark or other dose. Unless noted, the call rests on the fitted dose curve; in most records, active means well fitted curve in the direction sought with a large enough effect; inconclusive means small, poorly fitted or top-dose-only effect, or another doubt; inactive means no such curve, though single readings can be large; an effect the other way counts as inactive or inconclusive.

SMILES | Tau fluor cs | Tau FP inhib | Tau fibril ThT | G9a inh | Sfp PPTase inh | FBPA coupling cs
Brc1cccc(OCCCNC2CCCC2)c1 | x | x | x | 15.8µM | n | n
COc1ccc(S(=O)(=O)N(C)C)cc1NC(=O)Cc1cccs1 | n | n | n | n | n | n
O=c1c2ccccc2n(Cc2c(F)cccc2Cl)c(=O)n1CCc1ccccc1 | n | n | n | n | x | x
CC(Sc1nnc(-c2ccco2)n1C)C(=O)Nc1nccs1 (stereo not given) | x | x | x | n | x | x
CCCCCCCCCCCCCCCCOC[C@H](COP(=O)([O-])OCC[N+](C)(C)C)OC(=O)CCCCCCCC(=O)O | x | x | x | x | n | n
CC(C)(C)c1ccc(S(=O)(=O)N(CCCN2CCOCC2)Cc2cccs2)cc1 | n | n | n | 14µM | 2.2µM | n
Cc1ccc(S(=O)(=O)N2CCN(C(=O)c3ccc(N4CCCC4)c([N+](=O)[O-])c3)CC2)cc1 | x | x | x | n[12.7 µM] | n | x
O=c1[nH]c(SCc2ccccc2)nc2c1sc1ccccc12 | n | n | n | 50µM | n | n
CC(C)c1ccc(OCC(=O)Nc2cc(-c3ccccc3)no2)cc1 | u | u | u | n | x | x
CN1CCN(c2ccccc2NC(=O)c2cc3c(s2)-c2ccccc2OC3)CC1 | u | u | x | n | 79µM | n
CSCCC(NC(=O)c1cc(C)oc1C)C(=O)O (stereo not given) | n | n | n | 32µM | n | n
CCN(CC)C(=O)c1sc2nc(-c3ccc(OC)cc3)cn2c1C | n | n | u | u | n | n
CCOc1ccc(CCNC(=O)CN2CCN(Cc3ccc(Cl)cc3)C2=O)cc1OCC | n | n | n | n | x | x
O=C(Nc1nc(-c2cccnc2)cs1)c1ccc([N+](=O)[O-])cc1 | u | n | u | u | n | n
Cc1ccc(/C(O)=C2\C(=O)C(=O)N(CCN(C)C)C2c2ccccc2F)cc1 (stereo not given) | n | n | n | u | n | n
COc1ccc(CNC(=O)Nc2cn(CC(C)C)c(=O)c3ccccc23)cc1 | n | n | n | u | x | x
CN1CCN(C(=S)NC(=O)/C=C/c2cccs2)CC1 | n | n | n | 50µM | n | n
O=c1c2c3c(sc2nc(NCCO)n1-c1ccccc1)CCCC3 | x | x | x | n | n | n
Cc1cccc(NC(=S)NC2CCSc3ccccc32)c1 (stereo not given) | x | x | x | n | n | x
Cc1ccc(Cn2cc(S(=O)(=O)c3ccc(C(C)C)cc3)c(=O)c3cc4c(cc32)OCO4)cc1 | n | n | n | 45µM | u | n
CCn1cc(/C=C(\NC(=O)c2ccccc2Cl)C(=O)NCCCn2ccnc2)c2ccccc21 | n | n | n | n | x | x
Cc1cccc(C)c1NC(=O)CNC(=O)c1cccnc1 | x | x | x | 79.4µM | n | x
CC(=O)Nc1ccc(S(=O)(=O)N(CCCN2CCOCC2)Cc2cccs2)cc1 | n | n | n | 40µM | n | n
Cc1c(-c2cccc(NC(=O)c3ccc(F)c(F)c3)c2)nc2ncccn12 | n | n | u | n | x | x
CSc1ccc(Cl)c(C(=O)Nc2ccc(N3CCOCC3)cc2)c1 | n | n | n | 50µM | n | n
SMILES | Tau fluor cs | Tau FP inhib | Tau fibril ThT | G9a inh | Sfp PPTase inh | FBPA coupling cs
Cc1cc(OCCOCCNCc2ccccc2)ccc1C(C)C | x | x | x | 10µM | 79.4µM | n
O=C(Cn1cc(S(=O)(=O)Cc2ccc([N+](=O)[O-])cc2)c2ccccc21)N1CCOCC1 | x | x | x | 8.9µM | 40µM | x
COc1ccccc1N1CCN(S(=O)(=O)CCNC(=O)C(c2ccccc2)c2ccccc2)CC1 | n | n | n | n | x | x
CCC(CC)c1nnc(NC(=O)CS(=O)(=O)c2ccc(C)cc2)s1 | x | x | x | 7.9µM | 28µM | n
COc1ccc2c(c1)C(=O)c1ccccc1CO2 | n | n | u | n | 28µM | n
COc1cccc(C(=O)Nc2ccc(C(=O)OCc3cc(=O)n4cc(C)sc4n3)cc2)c1 | n | n | n | n | x | x
O=C(CCC(=O)Nc1ccc(F)cc1)N/N=C/c1cccc(Br)c1 | x | x | x | n | n | -31
CCN1/C(=C2\SC(=S)N(Cc3ccccc3)C2=O)Sc2ccccc21 | n | n | n | n | n | n
CCCCCOC(=O)Cn1c(=O)oc2ccccc21 | n | n | n | n | n | n
COc1ccc(NC(=O)C2C3C=CC(C3)C2C(=O)O)cc1 (stereo not given) | n | n | n | n | n | n
OC(CNCC1(N2CCCCC2)CCCCC1)COc1ccc(Cl)cc1Cl (stereo not given) | n | n | u | 50.1µM | n | n
O=C1CC(c2ccccc2)CC(=O)C1CS(=O)(=O)c1ccccc1 (stereo not given) | n | u | u | 3.16µM | n | n
NC1=C(O)C(=O)C(c2ccccc2)O1 (stereo not given) | n | n | u | u | n | n
N#C/C(=N\Nc1ccc([N+](=O)[O-])cc1)C(N)=S | n | n | x | x | 44.7µM | n
CCCCNC(=O)CCCn1c(=O)c2ccccc2n(Cc2ccccc2C)c1=O | n | n | n | n | x | x
O=C(COc1ncnc2sccc12)N1CCN(C(=O)c2ccco2)CC1 | n | n | n | 50.1µM | n | n
COc1cc(-n2nc(C)c3c2OC(N)=C(C#N)C3c2ccccc2)c(Cl)c(Br)c1O (stereo not given) | u | n | 3.5µM | u | n | n
Cc1ncc([N+](=O)[O-])n1CC(=O)Nc1cccc(C(F)(F)F)c1 | x | x | x | n | n | n
CCOC(=O)c1c(C)n(-c2ccc(C)cc2)c2ccc(OCC(O)CN3CCN(C)CC3)cc12 (stereo not given) | n | n | u | 50µM | 40µM | n
O=C(Nc1ccc(N2CCOCC2)cc1)Nc1ccc(Cl)c(Cl)c1 | 8.9µM[quencher] | u | 13µM | 7.1µM | n | n
Cc1cc(-c2ccccc2)[nH]c(=O)c1C#N | n | n | n | n | n | n
O=C(Nc1nc(-c2ccc(F)cc2)cs1)c1cccc(N2C(=O)CCC2=O)c1 | x | x | x | n | n | n
Cc1ccc(C=Nc2ccc(N(C)C)cc2)o1 | u | 25µM | 10µM | 1.3µM | u | n
CCN(CC)c1ncnc2sc(C(=O)N3CCN(c4ccc(OC)cc4)CC3)c(C)c12 | n | n | n | 14µM | n | n
